# Measurements from PubChem BioAssay AID652154 (Broad Institute, 2013).
# The whole screen tested about 360,000 compounds, of which about 4,200 (1.2%) were called active. The full list was thinned out, with actives kept by preference. Unmarked numbers belong to inactive results.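 How the source made its calls: active means mean replicate inhibition at least 60% with every replicate also reaching 60%; inconclusive means only one of the two criteria is met; inactive means mean below 60% and not all replicates reaching 60%.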
# Test: inhibitors of PAX8-driven TPO luciferase reporter, primary screen, RMG-I cells, single concentration (AID 652154);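 further: luciferase light reporting Pax8 driven TPO promoter activity; plate controls were median of neutral control wells for no effect and mitoxantrone controls for full effect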
# Conditions: SteadyGlo, 24 h, at 12.6 µM, stronger effect = higher value
row,SMILES,inhibition
1,COc1cccc2sc(N(CCCN(C)C)C(=O)CCS(=O)(=O)c3ccccc3)nc12,97.8% (active)
2,CCCC#Cc1ccc2c(c1)O[C@@H](CN(C)C(=O)CC)[C@H](C)CN([C@H](C)CO)S2(=O)=O,-8.15%
3,COCC#Cc1ccc2c(c1)O[C@@H](CN(C)Cc1cccnc1)[C@@H](C)CN([C@H](C)CO)S2(=O)=O,-14.2%
4,Cc1ccccc1OS(=O)(=O)c1cccc([N+](=O)[O-])c1,-23.3%
5,C[C@@H]1CN([C@H](C)CO)S(=O)(=O)c2ccc(C#CC3CCCCC3)cc2O[C@H]1CN(C)C(=O)Cc1ccncc1,0.108%
6,O=C(Nc1ccccc1)Nc1ccc2c(c1)[C@@H]1C[C@@H](CC(=O)N3CCCCC3)O[C@H](CO)[C@@H]1O2,-0.47%
7,N#Cc1cccc(-c2ccc([C@H]3[C@@H](CO)N4CCCCN(C(=O)Nc5ccccc5)C[C@H]34)cc2)c1,-12.5%
8,C/C=C/c1ccc([C@H]2[C@@H](CNC(=O)NC(C)C)N(C(=O)C3CCC3)[C@H]2CO)cc1,6.6%
9,C[C@H](O)C#Cc1ccc2c(c1)O[C@@H](CN(C)Cc1cncnc1)[C@H](C)CN([C@H](C)CO)S2(=O)=O,8.97%
10,COc1ccc(CN(C)C[C@H]2Oc3c(NS(=O)(=O)c4ccc(Cl)cc4)cccc3C(=O)N([C@H](C)CO)C[C@H]2C)cc1,5.03%
11,CN1CCN(C(=O)C[C@@H]2CC[C@@H]3[C@H](COC[C@@H](O)CN3Cc3cccc(F)c3)O2)CC1,-11.1%
12,C[C@@H]1CN([C@H](C)CO)C(=O)c2cccc(NS(=O)(=O)c3ccc(F)cc3)c2O[C@H]1CN(C)Cc1ccc(Oc2ccccc2)cc1,16.4%
13,C[C@@H]1CCCCO[C@@H](CN(C)Cc2ccncc2)[C@H](C)CN([C@H](C)CO)C(=O)c2cc(NC(=O)NC3CCCCC3)ccc2O1,8.64%
14,COc1cccc(-c2cnc3c(c2)C(=O)N([C@@H](C)CO)C[C@@H](C)[C@@H](CN(C)Cc2ccc(C(=O)O)cc2)O3)c1,-16.9%
15,O=C(C[C@@H]1CC[C@H]2[C@@H](COC[C@H](O)CN2Cc2ccc(F)cc2)O1)N1CCc2ccccc2C1,-7.32%
16,CN(C)C(=O)c1cccc(-c2ccc([C@H]3[C@@H](CO)N4C(=O)CN(C(=O)C5CC5)C[C@@H]34)cc2)c1,-11.3%
17,C[C@H](CO)N1C[C@H](C)[C@H](CN(C)C)Oc2c(NS(=O)(=O)c3ccc(Cl)cc3)cccc2C1=O,-6.01%
18,C[C@@H]1CN([C@H](C)CO)C(=O)Cc2cc(NC(=O)C3CC3)ccc2O[C@H]1CN(C)Cc1ccc(Cl)c(Cl)c1,11.3%
19,C[C@@H]1CN([C@H](C)CO)C(=O)Cc2cc(NS(C)(=O)=O)ccc2O[C@H]1CN(C)S(=O)(=O)c1ccccc1,-11.5%
20,O=C(C[C@@H]1CC[C@H]2[C@@H](COC[C@@H](O)CN2S(=O)(=O)c2cccc(Cl)c2)O1)N1CCCCC1,-3.53%
21,CC=Cc1ccc2n(c1=O)C[C@@H]1[C@@H](CO)[C@H](C(=O)N[C@@H](C)c3ccccc3)[C@H]2N1Cc1ccncc1 (mixture of isomers),-0.758%

row,SMILES,inhibition
1,CN(C)CC#Cc1ccc([C@@H]2[C@H](CO)N3C(=O)CN(C(=O)Cc4cccnc4)C[C@@H]23)cc1,17.8%
2,CNC[C@H]1OCCCC[C@@H](C)Oc2ccc(NC(=O)c3ccncc3)cc2C(=O)N([C@H](C)CO)C[C@H]1C,-8.2%
3,CCCNC(=O)Nc1ccc2c(c1)C(=O)N(C)[C@@H]1CC[C@@H](CC(=O)NC)O[C@H]1CO2,-19.9%
4,O=C(c1cccnc1)N1CC[C@@H]2[C@@H](CO)Nc3ccc(-c4ccccc4)cc3[C@@H]21,1.4%
5,CO[C@H]1CN(C)C(=O)c2ccc(NC(=O)c3ccno3)cc2OC[C@@H](C)N(S(C)(=O)=O)C[C@H]1C,-22.4%
6,C[C@H](CO)N1C[C@H](C)[C@@H](CN(C)Cc2cncnc2)Oc2cc(-c3ccccc3)ccc2S1(=O)=O,1.94%
7,O=C(CCCO)N/N=C/c1cc(Br)ccc1O,65% (active)
8,CN1CCN(c2ccc(NC(=O)c3ccc4c(c3)[nH]c(=O)n4Cc3ccc(F)cc3)cc2)CC1,1.33%
9,C[C@H](CO)N1C[C@H](C)[C@@H](CN(C)C)Oc2ccc(N(C)C)cc2C1=O,-23.1%
10,Cc1cccc(S(=O)(=O)N2C[C@H]3[C@@H](c4ccccc42)[C@H](CO)N3Cc2ccc3c(c2)OCO3)c1,32%
11,CO[C@H]1CN(C)C(=O)c2ccc(NC(=O)C3CCC3)cc2OC[C@@H](C)NC[C@H]1C,9.77%
12,COc1ccc(-c2cc(C(F)(F)F)nc(S(C)(=O)=O)n2)cc1OC,122% (active)
13,CCCNC(=O)N[C@@H]1CC[C@@H](CCn2cc(C3CC3)nn2)O[C@@H]1CO,3.4%
14,O=C(Nc1c(Cl)c(C2CC2)nn1-c1ccccc1)C(Cl)(Cl)Cl,12.8%
15,O=C(C1CC1)N1CCCCN2[C@H](C1)[C@@H](c1ccc(-c3cccc(F)c3)cc1)[C@@H]2CO,4.79%
16,C[C@@H]1CN([C@H](C)CO)S(=O)(=O)c2ccc(C#CCC3CCCC3)cc2O[C@H]1CN(C)C(=O)CC1CC1,23.3%
17,COC(=O)C(CC#Cc1ccc2c(c1)[C@]1(C(=O)N2)[C@H](c2ccc(O)cc2)N2[C@H](c3ccccc3)[C@H](c3ccccc3)OC(=O)[C@H]2[C@@H]1C(=O)NC[C@H](O)c1ccccc1)C(=O)OC,-24.8%
18,COc1cccc(S(=O)(=O)N2CCCCN3[C@H](C2)[C@H](c2ccc(C#CC(C)C)cc2)[C@@H]3CO)c1,69.8% (active)
19,Cn1c(=O)c2c(-c3cccc(Br)c3)c(C#N)c(N)nc2n(C)c1=O,4.92%
20,Brc1ccc(COCCc2cn(Cc3ccccc3)c3ccccc23)cc1,-11.9%
21,CC(=O)N1CCCCN2[C@H](CO)[C@H](c3ccc(-c4ccccc4)cc3)[C@@H]2C1,8.11%

row,SMILES,inhibition
1,O=C(N[C@H]1CC[C@H](CCn2cc(C3(O)CCCC3)nn2)O[C@H]1CO)C1CC1,13.3%
2,CCCC(O)(CCC)C(=O)NN(C(=O)CCl)c1cccc(C)c1,76.1% (active)
3,Cc1onc(C(=O)NN)c1C(=O)N1CCN(C(c2ccccc2)c2ccccc2)CC1,17.8%
4,COCC(=O)N(C)C[C@@H]1Oc2cc(C#Cc3cccnc3)ccc2S(=O)(=O)N([C@H](C)CO)C[C@H]1C,6.54%
5,COCC(=O)Nc1ccc2c(c1)OC[C@H](C)N(C(=O)c1cnccn1)C[C@@H](C)[C@H](OC)CN(C)C2=O,-7.83%
6,O=C(Nc1ccc(F)cc1)N1CCCCN2[C@H](CO)[C@H](c3ccc(C#Cc4ccccc4)cc3)[C@H]2C1,38%
7,C[C@@H]1CCCCO[C@H](CN(C)C(=O)Nc2ccc(C(F)(F)F)cc2)[C@@H](C)CN([C@@H](C)CO)C(=O)c2cc(NS(=O)(=O)c3cccs3)ccc2O1,80.1% (active)
8,COc1ccccc1S(=O)(=O)N[C@@H]1CC[C@H](CC(=O)N2CCOCC2)O[C@@H]1CO,3.09%
9,O=C(c1cccnc1)N1CC2(C1)[C@@H](c1ccccc1)[C@H](CO)N2C(=O)C1CCC1,-5.13%
10,Cc1ccc(C(=O)OC(C)CN2CCOCC2)cc1 (stereo not drawn),-27.6%
11,C[C@@H]1CCCCO[C@@H](CN(C)C(=O)C2CCCCC2)[C@H](C)CN([C@H](C)CO)C(=O)c2cc(NC(=O)Cc3ccccc3)ccc2O1,-7.3%
12,O=C(c1ccncc1)N1C[C@@H]2[C@H](c3ccccc31)[C@H](CO)N2C(=O)c1ccncc1,-12.9%
13,COc1ccc(S(=O)(=O)N2CCCCN3[C@H](CO)[C@@H](c4ccc(C#CC(C)C)cc4)[C@H]3C2)cc1,76.3% (active)
14,Cc1ccc(Oc2cc(NC(=O)CCCn3nc(C)c([N+](=O)[O-])c3C)cc([N+](=O)[O-])c2)cc1,84.6% (active)
15,C[C@@H]1CN([C@H](C)CO)C(=O)c2cccc(NC(=O)c3nc4ccccc4s3)c2O[C@H]1CN(C)Cc1ccccc1,-1.34%
16,C[C@@H]1CN([C@@H](C)CO)C(=O)c2cc(NC(=O)Nc3ccc(C(F)(F)F)cc3)ccc2O[C@@H](C)CCCCO[C@H]1CN(C)C(=O)c1ccccc1,84.4% (active)
17,COc1cccc(S(=O)(=O)N[C@H]2CC[C@H](CC(=O)NC3CCC3)O[C@H]2CO)c1,-7.93%
18,C[C@H]1CCCCO[C@@H](CN(C)C(=O)Nc2cccc3ccccc23)[C@@H](C)CN([C@@H](C)CO)C(=O)c2cc(NS(=O)(=O)c3ccc(Cl)cc3)ccc2O1,71.8% (active)
19,Cc1ccc(C)c(S(=O)(=O)N2CCN(CC(=O)Nc3ccc([N+](=O)[O-])cc3)CC2)c1,6.46%
20,C[C@H](CO)N1C[C@H](C)[C@H](CN(C)Cc2cccc(F)c2)Oc2ncc(C#CCN(C)C)cc2C1=O,10.3%
21,O=C(C1CCC1)N1CCCCN2[C@H](C1)[C@@H](c1ccc(C#CC3CCCC3)cc1)[C@@H]2CO,36.8%
